Results as given in PubChem BioAssay AID1159580 (chemical genetic matrix, 2015).
Several values for one entry are separate records, joined by “and”; a condition that tells them apart may be missing. Identical values can stand only once. The campaign covered roughly 5,500 compounds. About 2,000 (36%) were called active. Not shown: some 18% with an inconclusive outcome. No stated cut-off is given here; in the data, active means normalized growth mostly below about 0.91 (no sharp cut-off); inconclusive means no clear call, values can overlap the other calls; inactive means mostly above about 0.92. This is one part of the list.

Test: chemical genetic growth profiling, strain panel (AID 1159580);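 further: tested at 20 µM; growth read once vehicle control cultures reached saturation at 30 °C; 1 = growth at the plate median or of vehicle wells; lower values mean less growth of the strain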
Settings: growth OD

Measured: normalized growth

NNCCc1ccccc1
inactive: S. cerevisiae deletion strains, locus YJR066W, strain TOR1, hits give low values 0.945 | S. cerevisiae deletion strains, locus YJR075W, strain HOC1, hits give low values 0.986 | S. cerevisiae deletion strains, locus YKL009W, strain mrt4, hits give low values 0.995 | S. cerevisiae deletion strains, locus YKL068W, hits give low values 0.986 | S. cerevisiae deletion strains, locus YKL085W, strain MDH1 (second series), hits give low values 0.998 | S. cerevisiae deletion strains, locus YKL085W, strain MDH1, hits give low values 0.998 | S. cerevisiae deletion strains, locus YKL160W, strain elf1, hits give low values 1 | S. cerevisiae deletion strains, locus YKL190W, strain CNB1, hits give low values 0.966 | S. cerevisiae deletion strains, locus YKR001C, strain vps1, hits give low values 0.992 | S. cerevisiae deletion strains, locus YKR026C, strain gcn3, hits give low values 1.01 | S. cerevisiae deletion strains, locus YKR091W, strain srl3, hits give low values 1.01 | S. cerevisiae deletion strains, locus YLL001W, strain dnm1, hits give low values 1 | S. cerevisiae deletion strains, locus YLL026W, hits give low values 1 | S. cerevisiae deletion strains, locus YLL041C, strain sdh2, hits give low values 1 | S. cerevisiae deletion strains, locus YLR027C, strain aat2, hits give low values 1.01 | S. cerevisiae deletion strains, locus YLR039C, strain RIC1, hits give low values 0.897 | S. cerevisiae deletion strains, locus YLR058C, strain SHM2, hits give low values 0.974 | S. cerevisiae deletion strains, locus YLR102C, strain apc9, hits give low values 0.991 | S. cerevisiae deletion strains, locus YLR113W, strain HOG1, hits give low values 0.987 | S. cerevisiae deletion strains, locus YLR221C, strain rsa3, hits give low values 1.01 | S. cerevisiae deletion strains, locus YLR258W, strain gsy2, hits give low values 1.01 | S. cerevisiae deletion strains, locus YLR262C, strain YPT6 (second series), hits give low values 0.969 | S. cerevisiae deletion strains, locus YLR262C, strain YPT6, hits give low values 0.858 | S. cerevisiae deletion strains, locus YLR268W, strain sec22, hits give low values 1.05 | S. cerevisiae deletion strains, locus YLR320W, strain mms22, hits give low values 1.02 | S. cerevisiae deletion strains, locus YLR330W, strain CHS5, hits give low values 0.994 | S. cerevisiae deletion strains, locus YLR342W, strain FKS1 (second series), hits give low values 0.997 | S. cerevisiae deletion strains, locus YLR342W, strain FKS1, hits give low values 1.02 | S. cerevisiae deletion strains, locus YLR357W, strain rsc2, hits give low values 0.969 | S. cerevisiae deletion strains, locus YLR370C, strain arc18, hits give low values 1.01 | S. cerevisiae deletion strains, locus YLR371W, strain rom2, hits give low values 0.966 | S. cerevisiae deletion strains, locus YLR384C, strain iki3, hits give low values 1.01 | S. cerevisiae deletion strains, locus YLR418C, strain cdc73, hits give low values 0.965 | S. cerevisiae deletion strains, locus YML016C, strain PPZ1, hits give low values 0.989 | S. cerevisiae deletion strains, locus YML032C, strain rad52, hits give low values 0.996 | S. cerevisiae deletion strains, locus YML120C, strain ndi1, hits give low values 1.01 | S. cerevisiae deletion strains, locus YML124C, strain tub3, hits give low values 0.986 | S. cerevisiae deletion strains, locus YMR058W, strain fet3, hits give low values 1 | S. cerevisiae deletion strains, locus YMR078C, strain ctf18, hits give low values 0.969 | S. cerevisiae deletion strains, locus YMR125W, strain sto1, hits give low values 0.999 | S. cerevisiae deletion strains, locus YMR129W, hits give low values 1 | S. cerevisiae deletion strains, locus YMR205C, strain PFK2, hits give low values 1.02 | S. cerevisiae deletion strains, locus YMR223W, strain ubp8, hits give low values 0.95 | S. cerevisiae deletion strains, locus YMR231W, strain pep5, hits give low values 1.01 | S. cerevisiae deletion strains, locus YMR263W, strain SAP30, hits give low values 1 | S. cerevisiae deletion strains, locus YMR307W, strain GAS1, hits give low values 1 | S. cerevisiae deletion strains, locus YNL067W, strain RPL9B, hits give low values 0.981 | S. cerevisiae deletion strains, locus YNL071W, strain lat1, hits give low values 1.01 | S. cerevisiae deletion strains, locus YNL128W, strain TEP1, hits give low values 1.01 | S. cerevisiae deletion strains, locus YNL153C, strain GIM3, hits give low values 0.99 | S. cerevisiae deletion strains, locus YNL175C, strain NOP13, hits give low values 1 | S. cerevisiae deletion strains, locus YNL183C, strain NPR1, hits give low values 0.958 | S. cerevisiae deletion strains, locus YNL197C, strain WHI3, hits give low values 0.996 | S. cerevisiae deletion strains, locus YNL209W, strain ssb2, hits give low values 1 | S. cerevisiae deletion strains, locus YNL224C, strain SQS1, hits give low values 0.99 | S. cerevisiae deletion strains, locus YNL233W, strain BNI4, hits give low values 0.999 | S. cerevisiae deletion strains, locus YNL248C, strain rpa49, hits give low values 1.02 | S. cerevisiae deletion strains, locus YNL250W, strain rad50, hits give low values 0.983 | S. cerevisiae deletion strains, locus YNL271C, strain bni1, hits give low values 0.994 | S. cerevisiae deletion strains, locus YNL298W, strain CLA4, hits give low values 0.997 | S. cerevisiae deletion strains, locus YNL307C, strain MCK1, hits give low values 0.987 | S. cerevisiae deletion strains, locus YNL322C, strain KRE1 (second series), hits give low values 1.02 | S. cerevisiae deletion strains, locus YNL322C, strain KRE1, hits give low values 0.988 and 0.996 | S. cerevisiae deletion strains, locus YNR049C, strain mso1, hits give low values 1.01 | S. cerevisiae deletion strains, locus YNR052C, strain pop2, hits give low values 0.991 | S. cerevisiae deletion strains, locus YOL006C, strain TOP1, hits give low values 0.983 | S. cerevisiae deletion strains, locus YOL012C, strain htz1 0.89 | S. cerevisiae deletion strains, locus YOL147C, strain pex11, hits give low values 0.986 | S. cerevisiae deletion strains, locus YOR001W, strain rrp6, hits give low values 1.01 | S. cerevisiae deletion strains, locus YOR061W, strain CKA2, hits give low values 0.964 | S. cerevisiae deletion strains, locus YOR069W, strain VPS5, hits give low values 0.993 | S. cerevisiae deletion strains, locus YOR070C, strain gyp1, hits give low values 1 | S. cerevisiae deletion strains, locus YOR080W, strain dia2, hits give low values 1.01 | S. cerevisiae deletion strains, locus YOR083W, strain WHI5 (second series), hits give low values 1 | S. cerevisiae deletion strains, locus YOR083W, strain WHI5, hits give low values 0.988 | S. cerevisiae deletion strains, locus YOR106W, strain vam3, hits give low values 1.02 | S. cerevisiae deletion strains, locus YOR136W, strain idh2, hits give low values 0.973 | S. cerevisiae deletion strains, locus YOR144C, strain elg1, hits give low values 0.987 | S. cerevisiae deletion strains, locus YOR184W, strain ser1, hits give low values 0.981 | S. cerevisiae deletion strains, locus YOR231W, strain MKK1, hits give low values 0.982 | S. cerevisiae deletion strains, locus YOR265W, strain rbl2, hits give low values 1 | S. cerevisiae deletion strains, locus YOR270C, strain vph1, hits give low values 1.11 | S. cerevisiae deletion strains, locus YOR290C, strain snf2, hits give low values 1 | S. cerevisiae deletion strains, locus YOR316C, strain cot1, hits give low values 0.984 | S. cerevisiae deletion strains, locus YPL051W, strain arl3, hits give low values 1.01 | S. cerevisiae deletion strains, locus YPL078C, strain atp4, hits give low values 1 | S. cerevisiae deletion strains, locus YPL106C, strain sse1, hits give low values 0.977 | S. cerevisiae deletion strains, locus YPL240C, strain hsp82, hits give low values 1 | S. cerevisiae deletion strains, locus YPL241C, strain CIN2, hits give low values 0.994 | S. cerevisiae deletion strains, locus YPL256C, strain CLN2, hits give low values 0.958 | S. cerevisiae deletion strains, locus YPR119W, strain clb2, hits give low values 0.981 | S. cerevisiae deletion strains, locus YPR141C, strain kar3, hits give low values 0.968 | S. cerevisiae deletion strains, locus YPR163C, strain tif3, hits give low values 0.989 | S. cerevisiae deletion strains, locus YPR167C, strain met16, hits give low values 0.985 | S. cerevisiae deletion strains, strain wtn01, hits give low values 0.992 | S. cerevisiae strains, strain wild type, hits give low values 0.981
